Only some compounds are listed: those with a hit (about 19% of all), similar ones and a draw of the others.
IL1B secr inh – blocks inflammasome-driven IL-1 beta release; AID 743279; THP-1 LPS/ATP IL-1B secretion, AlphaLISA, 16 h; active compounds read low; activity change, % at 57.5 µM; 4.7% of 360,000 active; in the data active = activity change below about -50%; inconclusive = mostly about -30% to -49%
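THP-1 cells pretreated 1 hr with compounds (up to 57.5 uM final), then stimulated with LPS (250 ng/mL final) plus ATP (1.25 mM final); secreted IL-1B measured by AlphaLISA after 16 hr, decreased signal indicating inhibition.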
DT40 TDP1 CPT – growth inhibition of DT40 Tdp1-/-;hTDP1 cells with camptothecin (screen for TDP1 inhibitors). chicken DT40 Tdp1-/-;hTDP1 cells + 20 nM CPT, ATP luminescence, 48 h. Potency, µM (titrated, usually from 46.2 µM), without a hit: at the highest dose activity change, negative = growth inhibition, actives largely listed as inhibitors. 12% of 420,000 active. AID 686979; note: potency is the fitted concentration of half-maximal effect; nearly all actives have a fitted effect of over 55% in size
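Chicken DT40 Tdp1-/- cells stably complemented with human TDP1 were seeded at 400 cells/well in medium containing 20 nM camptothecin, exposed to pin-transferred compounds, and grown at 37 °C for at least 48 hr. Viability was read as ATP luminescence.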
DT40 TDP1 no CPT – qHTS for Inhibitors of human tyrosyl-DNA phosphodiesterase 1 (TDP1): qHTS in cells in absence of CPT | DT40 Tdp1-/- hTDP1 cells, no CPT, ATP luminescence, 48 h | Potency, µM (titrated, usually from 46.2 µM), inactives show top-dose activity change, negative = growth inhibition, hits mostly inhibitors | 15% of 420,000 active | AID 686978, 2013; note: potency is the fitted concentration of half-maximal effect; nearly all actives have a fitted effect of over 55% in size
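Growth of hTDP1-complemented DT40 Tdp1-knockout cells is measured by ATP luminescence after at least 48 hr compound exposure at 37 °C, with DMSO substituting for the 20 nM CPT used in the parallel screen.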
HT1080 IDH1KD tx – toxicity to HT-1080 IDH1 knockdown cells (counter line). HT-1080 IDH1 knockdown viability, ATP luminescence, 48 h. Potency, µM (doses to about 46.1 µM), for the others: at the highest dose activity, negative = toxicity, usual class: cytotoxic. 2% of 360,000 active;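 note: potency is the fitted concentration of half-maximal effect; 0% = DMSO wells and -100% = cell-free medium wells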
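IDH1KD HT-1080 cells, 750/well, RPMI + 5% FBS; compound pinned after 2 h settling; 48 h, 37 °C; CellTiter-Glo luminescence; % activity normalised to DMSO and no-cell wells; curves fitted, classed by r2 and efficacy.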
HT1080-NT tox – kills 2HG-producing HT-1080-NT fibrosarcoma cells; 1.6% of 360,000 active; HT-1080-NT fibrosarcoma viability, CellTiter-Glo ATP luminescence, 48 h; Potency, µM (highest dose often 46.1 µM), without a hit: at the highest dose activity, negative = less viability, actives largely listed as cytotoxic; AID 686970;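 note: NT is the 2HG producing partner of a matched IDH1 knockdown line; potency is the fitted concentration of half-maximal effect; 0% = DMSO-treated cells and -100% = media-only wells without cells; nearly all actives have a fitted effect of over 55% in size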
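Fibrosarcoma NT cells, 750 per well in 5% FBS RPMI, were exposed to compound for 48 hours. Viability: CellTiter-Glo luminescence.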
An asterisk follows results filed as active; ? = inconclusive; . = no result given; ! = a repeat was not active; [ ] = remark or other dose. Unless noted, calls come from the whole dose curve; as a rule, active = well fitted curve in the direction sought with a large enough effect; inconclusive = small, poorly fitted or top-dose-only effect, or another doubt; inactive = no such curve, though single readings can be large; an effect the other way counts as inactive or inconclusive. Unless noted, % is set by controls: 0 for no effect and ±100 for the full control effect.

SMILES	IL1B secr inh	DT40 TDP1 CPT	DT40 TDP1 no CPT	HT1080 IDH1KD tx	HT1080-NT tox
COc1ccc([N+](=O)[O-])cc1NC(=O)C(C)OC(=O)CSC(C)C(=O)Nc1cc(C)on1 (stereo not given)	8	0%	-8%	0%	1%
O=c1c2ccccc2sn1-c1cc(S(=O)(=O)N2CCOCC2)ccc1N1CCOCC1	-102*	4.5µM*	4.5µM*	?	?
CCOCCCNC(=O)c1c[nH]c2ccc(OCC)cc2c1=O	-18	?	?	-8%	1%
CC(C)C[C@H](NC(=O)C1CCN(S(=O)(=O)c2ccccc2)CC1)C(=O)NCc1ccccn1	-13	-3%	13%	-1%	1%
Cc1ccc(C)c(S(=O)(=O)N2CCCCC2CCNC(=O)C(=O)NCc2ccco2)c1 (stereo not given)	-8	16µM*	8.2µM*	?	-17%
Cn1c(-c2ccc(Br)o2)nc2ccccc21	-2	11µM*	10µM*	18µM*	12µM*
O=C(c1cccs1)N1CCCN(c2ncnc3scc(-c4ccccc4)c23)CC1	.	?	?	?	-29%
CC(C)CNS(=O)(=O)c1ccc(Br)cc1N1CCC[C@@H]1CO	5	?	-3%	9%	6%
O=C(N/N=C/c1cc2ccccc2nc1Cl)[C@H]1C[C@@H]1c1ccccc1	0	21µM*	16µM*	-3%	0%
Cc1cc(C(=O)NCCC2=CCCCC2)c(C)o1	-25	?	18µM*	?	5%[9.24 µM]
c1ccc(-c2nnc(-c3ccccn3)c(-c3ccccn3)n2)nc1	11	?	?	-24%	-24%
CCCC(=O)n1nc(-c2ccc(OC)cc2)nc1N	16	-23%	-13%	-1%	-1%
CC(C)(C)OC(=O)C[C@H]1C/C=C\C[C@H](CC(=O)N[C@H](CO)Cc2ccccc2)C(=O)N[C@@H](Cc2ccccc2)COC1=O	0	16µM*	15µM*	3%	17%
COc1ccc(-c2nc(C#N)c(NC(C)C)o2)cc1	-50*	-19%	-10%	-3%	-1%
OCC1CCCCN1CCNCc1cn[nH]c1-c1cccc2ccccc12 (stereo not given)	?	-12%	16%	7%	-2%
COc1ccc(N2CCN(C(=O)C3Cc4ccccc4N3C(C)=O)CC2)cc1 (stereo not given)	.	?	-28%	.	.
CN(C)C(CNc1ccc(S(C)(=O)=O)cc1[N+](=O)[O-])c1ccccc1 (stereo not given)	0	1%	-15%	-16%	-1%
CCCn1cc(CN2CCC(n3nccc3NC(=O)c3ccc4c(c3)OCO4)CC2)c(C)n1	21	0%	9%	6%	3%
COc1cccc(C(=O)NCC(C)(C)SCc2ccc(F)cc2)c1	24	?	?	9%	-1%
CCOC(=O)c1c(NC(=O)c2cccc(N3C(=O)CCC3=O)c2)sc(C)c1C	-15	?	?	-1%	7%
CN1CCCC(C)(C(=O)Nc2ccc(-n3cccc3)cc2)C1 (stereo not given)	0	-18%	-16%	2%	26%
O=C(c1cccc(F)c1)N1CCN(C(=O)c2cc3nc(-c4ccco4)cc(C(F)(F)F)n3n2)CC1	-2	-24%	15µM*	15%	28%
Cc1ccc(C[n+]2ccccc2)cc1	46	8.2µM*	9.2µM*	-16%	-3%
O=C(CNC(=O)c1ccccc1F)OCc1nc2ccc(Cl)cc2n1CCO	7	-2%	-2%	1%	-3%
N#CCSc1nc2ccccc2o1	-2	17%	-7%	6%	-1%
SMILES	IL1B secr inh	DT40 TDP1 CPT	DT40 TDP1 no CPT	HT1080 IDH1KD tx	HT1080-NT tox
CC1CCN(CC(=O)Nc2ccc(N3CCCCCC3)cc2)CC1	-7	?	?	-5%	-4%
O=C(CSc1ncccn1)NC1CCS(=O)(=O)C1 (stereo not given)	31	-2%	24%	9%	18%
CC(=O)NN1C(=O)/C(=C2/Sc3ccc(Cl)cc3N2C)SC1=S	10	-1%	-1%	-16%	-8%
COc1ccc2cc(C#N)c(N3CCN(Cc4nnnn4CCC(C)C)CC3)nc2c1	?	21µM*	18µM*	-10%	6%
CN(C)C/C=C/C(=O)Nc1cccc(-c2c[nH]c3ncnc(Oc4ccc(NC(=O)CC(=O)Nc5ccc(F)cc5)cc4F)c23)c1	-90*	11%	-6%	-10%	-14%
O=C(CCCN1C(=O)/C(=C/c2cccs2)SC1=S)Nc1ccc(C(=O)O)cc1	8	4%	-20%	0%	-13%
COCCN(C(=O)CCC(=O)Nc1cc(C)on1)C(C(=O)NC1CCCC1)c1ccc(C(C)C)cc1 (stereo not given)	-29	-8%	?	-19%	-5%
Cc1cccc2c(N=O)c(O)n(CCc3ccccc3)c12	-30	-45%	?	0%	-4%
CCCCNc1c(-c2ccc(OC)c(SC(C)CC)c2)nc2ccc(C)cn12 (stereo not given)	-100*!	18µM*	18µM*	?	21µM*
COc1cccc(/C=N/NC(=O)c2nc(-c3ccccc3)cc(-c3ccccc3)n2)c1	?	16µM*	21µM*	-2%	-1%
c1coc(CSc2ncnc3c2oc2ccccc23)c1	4	11%	8.2µM*	-12%	-8%
CC1(C)CC(=O)N(CC(=O)NCc2ccccc2)c2ccccc2S1(=O)=O	0	20%	-3%	9%	5%
Nc1c(N(Cc2ccccc2)C(=O)COc2cccc(Cl)c2)c(=O)[nH]c(=O)n1Cc1ccccc1	-21	21µM*	?	8%	11%
C1=C(c2ccccc2)CCN(c2nc3ccccc3n3cnnc23)C1	-8	?	16µM*	-1%	-8%
O=C(Nc1cccc(/C=C/c2nc3ccccc3c(=O)[nH]2)c1)c1ccccc1Cl	-52*	16µM*	15µM*	?	?
COc1ccc(-n2nnnc2C(c2ccccc2)N2CCN(C/C=C/c3ccccc3)CC2)cc1 (stereo not given)	-55*	21µM*	?	?	?
Cc1nc2cc(NC(=O)C3CC34CCN(Cc3ccc(O)c(Cl)c3)CC4)ccc2s1 (stereo not given)	.	6%	-13%	.	.
Cc1cccc(NC(=O)c2cc3cc([N+](=O)[O-])ccc3s2)n1	6	4%	4%	8%	8%
CC(C)NS(=O)(=O)c1ccc(NC(=O)C(C)OC(=O)CCC2CCCC2)cc1 (stereo not given)	0	-54%	-22%	3%	1%
O=C(CN1CCCCC1)Nc1cc(Cl)ccc1Cl	-16	?	-21%	-3%	4%
